Bioassay records (PubChem BioAssay)
An excerpt weighted towards active compounds, which were near 3.5% of everything screened.
MITF primary = human MITF inhibition, primary screen; AlphaScreen MITF homodimerization, bead proximity signal; inhibition, % at 2.6 µM; actives 0.91% (n = 650,000); AID 1259374; in the data active = inhibition above about 50%
Target sequence (O75030 whole entry, looked up): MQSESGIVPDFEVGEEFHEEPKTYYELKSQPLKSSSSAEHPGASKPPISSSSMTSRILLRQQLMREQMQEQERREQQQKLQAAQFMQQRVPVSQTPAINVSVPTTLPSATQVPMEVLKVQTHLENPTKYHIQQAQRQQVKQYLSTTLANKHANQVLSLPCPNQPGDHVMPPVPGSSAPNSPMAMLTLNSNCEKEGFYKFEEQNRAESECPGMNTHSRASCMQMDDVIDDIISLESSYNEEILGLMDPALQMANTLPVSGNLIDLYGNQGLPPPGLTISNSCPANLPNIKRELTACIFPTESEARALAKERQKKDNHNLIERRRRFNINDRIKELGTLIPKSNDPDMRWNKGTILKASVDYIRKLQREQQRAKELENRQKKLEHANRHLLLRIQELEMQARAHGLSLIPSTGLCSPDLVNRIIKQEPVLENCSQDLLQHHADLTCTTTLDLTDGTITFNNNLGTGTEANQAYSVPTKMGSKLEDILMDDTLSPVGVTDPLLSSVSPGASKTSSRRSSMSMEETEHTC
FBW7 act = activators of human E3 ligase FBW7 | actives 0.13% (n = 650,000) | normalized activity (activation), % at 26.1 µM | AlphaScreen FBW7–phospho-cyclin E peptide binding, activator screen; in the data active = normalized activity above about 1.9%;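 note: purified mutant Fbw7 with reduced substrate affinity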
TEAD-YAP block = TEAD-YAP interaction inhibition | HEK-TIYL cells, TEAD-Gal4/YAP UAS-luciferase luminescence | inhibition, % at 9.12 µM | actives 1.4% (n = 640,000); in the data active = inhibition above about 32%
GPR151 ag = activates the human receptor GPR151. actives 1% (n = 650,000). activation, % at 11.2 µM. PathHunter beta-arrestin GPR151 cells, luminescence. AID 1508602; in the data active = activation above about 4.9%
Numbers stand for hits; - = inactive.

SMILES	MITF primary	FBW7 act	TEAD-YAP block	GPR151 ag
CCS(=O)(=O)c1ncc(Cl)c(C(=O)Nc2ccccc2C(F)(F)F)n1	-	-	35	-
C/C(CC(=O)Nc1ccccc1C)=N\NC(=O)C(=O)Nc1ccccc1C	-	2.0	-	-
CC(C)(C)c1ccc(NC(=O)Nc2ccccc2NC(=O)c2ccccn2)cc1	-	-	68	-
O=C(CSc1nnc(-c2ccccc2)n1-n1cccc1)Nc1nccs1	-	-	38	-
O=C1CCCN1CCCNc1nc(NC2CCN(Cc3ccccc3)CC2)nc2c1ncn2CCN1CCCC1=O	-	-	-	-
CCN(CC)CC(=O)Nc1nc2ccc(OC)cc2s1	-	-	-	-
CC(=O)N1CCSc2cc(S(=O)(=O)Nc3ccc(C(C)C)cc3)ccc21	-	-	-	-
Cc1ccc2[nH]c(C)c(Br)c(=O)c2c1	-	-	-	-
O=C(Nc1cc(=O)[nH]c(=O)[nH]1)c1cc(Br)ccc1Cl	-	-	54.1	-
O=C1c2ccccc2NC(c2cccc([N+](=O)[O-])c2)N1c1ccc(F)cc1 (stereo unspecified)	-	-	-	-
O=C(Nc1nc(-c2cccc3ccccc23)cs1)c1cc([N+](=O)[O-])ccc1Cl	-	-	44	-
Clc1cccc(-n2ncc3c(NCCCn4ccnc4)ncnc32)c1	-	-	56	-
O=Cc1ccccc1OCc1ccc2c(c1)OCO2	-	-	-	-
Cc1cc([N+](=O)[O-])c(N2CCN(S(=O)(=O)c3ccc4ccccc4c3)CC2)cc1N	-	-	-	-
O=C(Nc1ccccc1Cl)N1CCC(CO)(CC2CCCCO2)CC1 (stereo unspecified)	-	-	-	-
COc1ccccc1C(=O)Nc1cccc(-c2nnc3c4ccccc4c(C)nn23)c1	-	-	-	-
NC(=O)CSc1nnc(-c2ccc3c(c2)OCO3)o1	-	-	44.6	-
CN(C)c1ccc(-c2ccc(OC3CCNCC3)cc2)cn1	-	-	57	-
Fc1ccc(CNc2ncnc3ccccc23)cc1	-	-	54.6	-
CC(=O)NC1=NN(C(C)=O)C(C)(c2ccc(F)cc2)S1 (stereo unspecified)	-	-	37	-
COc1ccc(/C=C2\SC(=S)NC2=O)cc1O	-	-	-	-
CC(C)CC(CO)NC(=O)c1cnc2scc(-c3ccccc3)n2c1=O (stereo unspecified)	-	-	-	-
CN1CCN(c2ccc([N+](=O)[O-])cc2C(=O)N2CCCCC2)CC1	-	-	-	-
O=C1CN(C(=O)c2ccc(S(=O)(=O)N3CCCC3)cc2)CCN1	-	-	-	-
CC(C)n1cnc2c(NCc3cccnc3)nc(-c3ccc(C(N)=O)cc3)nc21	-	-	38.8	-
SMILES	MITF primary	FBW7 act	TEAD-YAP block	GPR151 ag
Cc1ccc(/C=N/NC(=O)COc2ccccc2C)cc1	-	-	50	-
Nc1nccc(-c2ccc3nc(C4COc5ccc(C(=O)NC6CCCCC6)cc5C4)[nH]c3c2)n1 (stereo unspecified)	-	6.0	-	-
O=C1CCCN1CCCNc1nc(NCCN2CCOCC2)c2ncn(-c3ccsc3)c2n1	-	-	43	-
CCN1CCN(CCOc2ccc(C)cc2Br)CC1	-	-	-	-
CCCCC1CN(CCC(=O)NCc2ncccc2C)Cc2ccccc2O1 (stereo unspecified)	-	-	-	-
Cc1ncoc1C(=O)NC1CCCc2c1cnn2-c1ccc(F)cc1F (stereo unspecified)	-	-	45	-
COC(=O)CCCN1C(=O)c2cccc3c(N4CCOCC4)ccc(c23)C1=O	-	-	53	-
Cc1ccc2nc(NC(=O)c3ccc([N+](=O)[O-])cc3)sc2c1	-	-	-	-
COc1ccc(-c2cccc(C(=O)NCc3ccc4c(c3)OCO4)c2)cc1	-	-	-	-
COc1cccc(C(=O)NCCCc2ccccc2)c1OC	-	-	-	-
CC(C)N(Cc1nc(-c2ccc(Cl)cc2)no1)C(=O)CN1C(=O)c2ccccc2C1=O	-	-	-	-
CC(NC(=O)c1n[nH]c(=O)c2ccccc12)c1ccc(-n2ccnc2)cc1 (stereo unspecified)	-	-	-	-
CCC1=NN(C(=O)c2ccccc2O)C(O)(c2ccccc2)C1 (stereo unspecified)	-	-	46	-
CCN(CC)C(=O)Cn1c(-c2ccc(OC)c(OC)c2)nc2ccccc2c1=O	-	-	-	-
Cc1cccc(NC(c2ccc(C(F)(F)F)cc2)c2ccc3cccnc3c2O)n1 (stereo unspecified)	-	-	76.9	-
CCCOc1cccc(C(=O)Nc2sc(C)c(-c3ccc(C)cc3)c2C(=O)OC)c1	-	-	-	-
COc1cc(CC2(CCC(=O)NCC(C)Oc3cccnc3)CCC(=O)N2)ccc1F (stereo unspecified)	-	2.1	-	-
COc1ccc(-c2nc(-c3cccs3)no2)cc1	-	-	75	-
CCCOC(=O)c1ccc(NC(=O)c2ccc(C(C)(C)C)cc2)cc1	-	-	-	-
CCOC(=O)N1CCN(S(=O)(=O)c2cc(C(=O)Nc3ccc(Oc4ccccc4)cc3)ccc2F)CC1	-	-	-	-
CC(C)c1ccc(N2C(=O)/C(=C/c3ccc(-c4ccc(Cl)c(Cl)c4)o3)C=C2c2ccccc2)cc1	-	-	-	-
CCc1c(C)sc2ncn(C3CCN(C(=O)C4CCCC(OC)C4)CC3)c(=O)c12 (stereo unspecified)	-	-	42	-
Cc1ccc(-c2ncn(-c3ccc(Nc4ncc5cccc(-c6ccc7c(c6)OCO7)c5n4)cc3)n2)cn1	-	-	-	-
CCSCCOC(=O)C1=C(C)NC2=C(C(=O)CC(c3cccs3)C2)C1c1ccc(F)cc1 (stereo unspecified)	-	-	-	-
CCN(CC)S(=O)(=O)c1cc([N+](=O)[O-])ccc1N/N=C/c1ccc(N(C)C)cc1	-	-	-	-
SMILES	MITF primary	FBW7 act	TEAD-YAP block	GPR151 ag
Cc1cnc(Nc2ccc(C(F)(F)F)cc2)nc1Nc1ccc(N2CCOCC2)cc1	-	-	49	-
COC(=O)C1=C(C(=O)OC)SC(=C2C(=S)C(C)(C)N(C)c3ccc(C)cc32)S1	52	-	-	-
COc1ccc(NS(=O)(=O)c2cc(Br)cc3c2N(C(C)=O)CC3)cc1	-	-	44.2	-
COc1ccc(/C=C2\C=C(c3ccccc3)N(c3cc(C)ccc3C)C2=O)cc1	-	-	41.8	-
CCCC(CCn1c(C)[n+](CC)c2ccc(C#N)cc21)S(=O)(=O)O (stereo unspecified)	-	1.9	-	-
COc1ccc(CCNC(=O)CN2CCC(c3nnc(C(C)C)o3)CC2)cc1OC	-	-	-	-
CCSc1nc2c(c(=O)n1C1CCCC1)C1(CCCCC1)Cc1ccccc1-2	-	-	-	-
CCOC(=O)c1[nH]c(C)c(C(=O)c2cc(F)ccc2F)c1C	-	-	45	-
COc1ccc(C(=O)c2oc3ccc(N)cc3c2C)cc1	-	-	52	-
COCCn1c2c(c(=O)[nH]c1=O)C(c1ccccc1)C1=C(N2)c2ccccc2C1=O (stereo unspecified)	-	-	-	-
c1cc(Cn2cccn2)cc(Nc2nccc(-c3cncc(N4CCOCC4)c3)n2)c1	-	-	79.4	-
CCOc1ccccc1NC(=O)COc1ccc(F)cc1	-	-	-	-
COc1cccc(C2C(C(=O)OC3CCCCC3)=C(C)NC3=C2C(=O)CC(c2ccc(Cl)cc2)C3)c1 (stereo unspecified)	-	-	-	-
CC(C)n1cnc2c(NCc3nc4ccccc4[nH]3)nc(N3CCOCC3)nc21	-	-	79.2	-
COc1cccc(C2=NN3C(C2)c2cccc(OC)c2OC3c2ccc(SC)cc2)c1 (stereo unspecified)	-	-	47	-
COc1ccc(NC(=O)c2cc(C(C)C)n(-c3nc4ccccc4s3)n2)cc1OC	-	-	56	-
